Out of some 320,000 compounds screened, about 2,100 (0.66%) were called active. Not shown: some 53% with an inconclusive outcome. Calls follow the shape of the dose curve; as a rule, active = well fitted inhibition curve with a large enough effect in the signal ratio, with a control signal flat (not every such curve was filed as active); inconclusive = small, poorly fitted or top-dose-only effect, or effect the other way, or a change in a side signal; inactive = flat fitted curve, though single readings scatter; the % refers to the signal ratio. This excerpt belongs to a sample that is enriched for actives.
Experiment: qHTS Assay for Lipid Storage Modulators in Drosophila S3 Cells;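 as to cell number change: cells counted by Cell Tracker Red CMTPX staining in the red channel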; as to lipid storage change, negative = inhibition: % is scaled to controls: 0 for no effect and ±100 for the full control effect
Settings: BODIPY lipid droplet fluorescence, 18-24 h, cells fed with added oleic acid; cell number change: measured here: cell count max response; series mostly up to 46.1 µM
Method in brief: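 Drosophila S3 cells got compounds at several concentrations plus oleic acid (400 uM solution). Laser-scanning cytometry with 488 nm excitation read lipid droplets at 500-530 nm and cells at 575-640 nm. Percent activity was relative to 20 uM Triacsin C.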
Potency is read from the fitted curve at half-maximal effect.

Compound | Potency | cell number change [%] | lipid storage change, negative = inhibition
COc1ccc(OCC(O)CN2CCCCCC2)cc1 (stereo not given) | inactive | 9.25 | –
CCCSc1nnc(CNS(=O)(=O)c2ccc(C)cc2)n1C | inactive | -0.463 | –
CCC1CN(C(=O)N2CCC(C(=O)NCc3ccc(OC)cc3OC)CC2)c2ccccc2O1 (stereo not given) | inactive | 4.13 | –
CCOc1ccc(NC(=O)CSc2nnc(CNC(=O)c3ccco3)o2)cc1 | inactive | 12.8 | –
CCCCC1=CC2=CC(=O)C(C)(OC(=O)CC)C(=O)C2=CN1CCCCO (stereo not given) | inactive | 9.55 | –
O=C(CN1C(=O)/C(=C\c2cccs2)SC1=S)Nc1cccc(C(=O)O)c1 | inactive | 24 | –
CN1C(=O)/C(=C/c2cccc(Cl)c2)Sc2ccc(C(=O)N3CCOCC3)cc21 | inactive | – | –
COc1ccc(NC(=O)C2=CC(c3ccco3)=NS(=O)(=O)N2C)cc1 | inactive | 15 | –
CCc1cc(=O)oc2c3c(cc(OCC(=O)NCc4cccnc4)c12)OC(C)(C)CC3 | 7.31 µM (active) | 1.59 | –
CCOC(=O)COc1ccccc1C(=O)c1cnn(-c2ccccc2)c1 | inactive | 3.88 | –
O=C(C1CCC1)N1CCN(c2ccc(C(F)(F)F)cc2[N+](=O)[O-])CC1 | 0.58 µM (active) | 4.32 | –
CC(NC(=O)c1ccccc1F)c1nnc(SCC(=O)NC2=NCCS2)n1C (stereo not given) | inactive | -19.7 | –
COC(=O)[C@H]1C2CCC(C(=O)OC)(CC2)[C@H]1C(=O)OC | 1.3 µM (active) | -5.5 | –
NC(=O)C1CCCN(Cc2ccc(Cl)cc2)C1 (stereo not given) | 29.1 µM (active) | -11.1 | –
CCOC(=O)N1CCN(C2=C(NS(=O)(=O)c3ccc(NC(C)=O)cc3)C(=O)c3ccccc3C2=O)CC1 | 18.4 µM (active) | -22.6 | –
CC(NC(=O)c1ccco1)c1nc(-c2ccc(C(C)(C)C)cc2)no1 (stereo not given) | inactive | -0.87 | –
O=C(Nc1ccc2c(c1)OCO2)C1CC(c2ccccc2O)=NO1 (stereo not given) | inactive | 19.9 | –
CCOC(=O)C1CCCCN1Cc1ccc(F)c(Br)c1 (stereo not given) | inactive | -23.6 | –
Cc1ccccc1C(=O)NC1CCN(CC(=O)NCc2ccc(F)cc2)CC1 | inactive | 9.44 | –
O=C(CN1CCc2ccccc21)NC(=O)NCc1ccco1 | 6.51 µM (active) | 0.297 | –
CNCC(=O)N1CCN(c2ncc(C(F)(F)F)cc2Cl)CC1 | inactive | -11.3 | –

Compound | Potency | cell number change [%] | lipid storage change, negative = inhibition
COc1ccc(C(=O)N2CCN(c3ccccc3)CC2)cc1S(=O)(=O)N1CCOCC1 | 3.26 µM (active) | 0.901 | –
Cc1c(CN2CCCC(C(=O)c3cccc(OC(C)C)c3)C2)c(=O)n(-c2ccccc2)n1C (stereo not given) | inactive | 1.94 | –
Cc1ccc(S(=O)(=O)N2CCCCC2)cc1C(=O)N1CCN(c2ccccn2)CC1 | inactive | – | –
O=C1c2ccccc2C(=O)C1c1ccccc1 | inactive | 3.81 | –
COC(=O)c1ccccc1NC(=O)c1nc(S(=O)(=O)Cc2ccccc2)ncc1Cl | inactive | -21.2 | –
CC(OC(=O)C1=Cc2ccccc2OC1)C(=O)NCc1ccco1 (stereo not given) | inactive | – | –
Fc1cccc(Nc2ncnc3[nH]ncc23)c1 | inactive | – | –
CCOC(=O)C1=NN(c2cccc(Cl)c2)C2=NC(C)=C(C(=O)OC)C(c3cccs3)N12 (stereo not given) | inactive | -18.3 | –
O=C(Nc1cccc(C(=O)Nc2cccc(Br)c2)c1)c1ccccc1 | 5.8 µM (active) | 0.351 | –
COc1ccc(C(=O)N/C(=C\c2cn(C)c3ccccc23)C(=O)N2CCN(C)CC2)cc1 | inactive | 12.5 | –
COC(=O)CNC(=O)CNC(=O)Nc1ccccc1 | inactive | 1.69 | –
N=c1c(S(=O)(=O)c2ccc(Cl)cc2)cc2c(=O)n3ccccc3nc2n1C1CCCC1 | 13 µM (active) | – | –
CCOC(=O)c1ccc(NC(=O)c2nc[nH]c2C(=O)N[C@@H](CC(C)C)C(=O)OC(C)(C)C)cc1 | inactive | -3.92 | –
CCn1cc(S(=O)(=O)NC(C)c2cc(OC)ccc2OC)cn1 (stereo not given) | inactive | 5.77 | –
Cc1nn(Cc2ccc(Cl)cc2)c(C)c1NC(=O)CCCn1nc(C)c([N+](=O)[O-])c1C | 2.31 µM (active) | 3.25 | –
O=C(O)COCc1nc2ccccc2[nH]1 | inactive | 0.419 | –
O=C1NC(=S)N/C1=C\c1ccccc1OCc1ccc(C(=O)O)cc1 | inactive | -1.56 | –
CCN(CC)S(=O)(=O)c1ccc(N2CCCC2)c(NS(=O)(=O)c2ccc(OC)cc2)c1 | inactive | 10.1 | –
COc1ccc(C(C)=O)cc1COC(=O)c1cnc(C)cn1 | inactive | 5.96 | –
CCCCN1C(=O)NC(NC(=O)C2CC2)(C(F)(F)F)C1=O (stereo not given) | inactive | 15 | –
C=CCC(Nc1ccccc1)c1ccc(OC)c(OC)c1 (stereo not given) | inactive | 7.9 | –

Compound | Potency | cell number change [%] | lipid storage change, negative = inhibition
CC1(C)Cc2c(c(-c3ccccc3)nc3sc4c(=O)[nH]c(=S)[nH]c4c23)CO1 | inactive | – | –
CCOc1ccc(S(=O)(=O)NCc2csc(C)n2)cc1 | inactive | – | –
O=[N+]([O-])c1cccc(C(=S)N2CCCC2)c1 | inactive | 3.41 | –
Cc1cccc(N2CCN(C(=O)C(NS(=O)(=O)c3cccs3)c3ccccc3)CC2)c1C (stereo not given) | inactive | -2.06 | –
Cc1cccc(N(Cc2cc(=O)[nH]c3ccccc23)C(=O)CCl)c1 | 20.6 µM (active) | -1.53 | –
O=C(CN(c1ccccc1)S(=O)(=O)c1ccccc1)N/N=C/c1ccco1 | inactive | 6.67 | –
COc1cccc(/C=C2/C(=O)NN(c3ccccc3)C2=O)c1 | inactive | 0.215 | –
CCC(C)N1CCNCC1 (stereo not given) | inactive | 2.58 | –
O=C(C[n+]1ccccc1)N/N=C/c1cccc(Cl)c1Cl | inactive | 4.15 | –
CC[C@@H](NS(=O)(=O)c1ccc(C)cc1)C(=O)Oc1ccc2c3c(c(=O)oc2c1)CCC3 | inactive | 4.66 | –
O=C1CC(C(=O)Nc2cc(Cl)ccc2Cl)n2ncnc2N1 (stereo not given) | – | -2.1 | 6.51% [at 9.22 µM] (inactive)
O=C(N/C(=C/c1cccnc1)C(=O)N1CCOCC1)c1ccco1 | inactive | 0.681 | –
Cc1ccccc1NC(=O)C(C)c1cccc(C(=O)c2ccccc2)c1 (stereo not given) | inactive | 28.9 | –
CC(=O)C1=C(O)C(=O)N(Cc2ccccc2)C1c1ccc(F)cc1 (stereo not given) | inactive | -7.48 | –
O=C(CSc1cn(Cc2cccc(F)c2)c2ccccc12)NCc1ccc(F)cc1 | inactive | 3.63 | –
Cc1cccc(C)c1OCC(=O)N1CC2(C)CC1CC(C)(C)C2 (stereo not given) | inactive | 24 | –
CC(C(=O)NC1=NCCS1)N1C(=O)c2ccccc2C1=O (stereo not given) | inactive | -6.04 | –
Cc1c(C(=O)NCCSCc2ccccc2)cccc1[N+](=O)[O-] | inactive | -1.45 | –
Cc1ccc(NC(=O)c2c(C)nn(-c3ccccc3)c2Cl)c(C)c1 | inactive | -13.2 | –

Reference: PubChem BioAssay AID2685 (National Center for Advancing Translational Sciences (NCATS), 2010)
